The test system of this assay is iBMDM (immortalised mouse bone-marrow-derived macrophages), LPS-stimulated. Put plainly: mitochondrial superoxide (MitoSOX fluorescence) fold increase over unstimulated control; higher = more LPS-induced mitochondrial ROS (less inhibition). Particulars: inhibitor concentration: 500 nM, LPS: 100 ng/ml. The method, boiled down: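 Values are fold induction of mitochondrial superoxide relative to untreated macrophages, as a mean of replicates. Immortalised mouse bone-marrow-derived macrophages, seeded in triplicate in black 96-well plates, spent 20 h in phenol-red-free 1% FCS/DMEM before a 30 min pretreatment with kinase inhibitors (500 nM). After 10 min loading with 1 μM MitoSox, cells received LPS (100 ng/ml), and fluorescence (510/580 nm) was measured every 60 min for 4 h.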

Counter-ions that a name gives are not always drawn. ± gives the standard deviation of the averaged measurements.

Consider `C=CC(=O)Nc1cccc(Sc2nc(Nc3ccc(N4CCN(C)CC4)cc3)ncc2Cl)c1`, for which the mitochondrial superoxide is, setting by setting: (time after LPS: 1 h) 1.24 ± 0.09; (time after LPS: 2 h) 1.26 ± 0.035; (time after LPS: 4 h) 1.26 ± 0.032.
In the same order, the values of `Cc1ccc(F)c(NC(=O)Nc2ccc(-c3cccc4[nH]nc(N)c34)cc2)c1` [Linifanib (ABT-869)] are 1.66 ± 0.077, 1.72 ± 0.074 and 1.83 ± 0.067.
For the compound `Cc1cc(C(C)Nc2ccccc2)c2nc(N3CCOCC3)cc(=O)n2c1` (stereo not given), the mitochondrial superoxide is, setting by setting: (time after LPS: 1 h) 1.51 ± 0.032; (time after LPS: 2 h) 1.66 ± 0.072; (time after LPS: 4 h) 1.74 ± 0.094.
In the same order, the values of `CC(C)n1nc(-c2cc3cc(O)ccc3[nH]2)c2c(N)ncnc21` are 1.03 ± 0.088, 1.15 ± 0.12 and 1.28 ± 0.063.
In the same order, the values of `CCc1cc(Nc2nccc(-c3c(-c4ccc(OC)c(C(=O)Nc5c(F)cccc5F)c4)nc4ccccn34)n2)c(OC)cc1N1CCC(N2CCN(S(C)(=O)=O)CC2)CC1` are 1.3 ± 0.016, 1.4 ± 0.079 and 1.5 ± 0.03.
In the same order, the values of `CN(C)CCOc1ccc(-c2nc(-c3ccncc3)c(-c3ccc4c(c3)CC/C4=N\O)[nH]2)cc1` are 1.07 ± 0.036, 1.15 ± 0.075 and 1.31 ± 0.083.
`CCOc1cc2ncc(C#N)c(Nc3ccc(F)c(Cl)c3)c2cc1NC(=O)/C=C/CN(C)C` [Pelitinib (EKB-569)] returned a mitochondrial superoxide (time after LPS: 1 h) of 1.2 ± 0.018, a mitochondrial superoxide (time after LPS: 2 h) of 1.21 ± 0.049 and a mitochondrial superoxide (time after LPS: 4 h) of 1.32 ± 0.032.
In the same order, the values of `Cc1cc2c(F)c(Oc3ncnn4cc(OC[C@@H](C)OC(=O)[C@H](C)N)c(C)c34)ccc2[nH]1` are 1.37 ± 0.023, 1.46 ± 0.058 and 1.53 ± 0.016.
The corresponding values for `COc1ccc2c(Oc3ccc(NC(=O)c4c(C)n(CC(C)(C)O)n(-c5ccccc5)c4=O)nc3)ccnc2c1` are 1.09 ± 0.031, 1.2 ± 0.034 and 1.391 ± 0.0084.
In the same order, the values of `CNC(=O)c1cc(Oc2ccc(NC(=O)Nc3ccc(Cl)c(C(F)(F)F)c3)cc2)ccn1` [Sorafenib Tosylate] are 1.6 ± 0.039, 1.68 ± 0.099 and 1.73 ± 0.077.

Values taken from the supplement of paper PMC7393113.
